FMDV inh = foot and mouth disease virus antiviral activity | 410,000 compounds, 1.2% hits | FMDV antiviral cell-based qHTS | Potency, µM (doses to about 57.9 µM), for inactives: top-dose activity change, negative = inhibition, hits mostly inhibitors; calls by dose curve; tested in HEK293T cells; further: read-out not given here; potency means the concentration at half of the fitted maximal effect; nearly all actives have a fitted effect of over 45% in size
RE007 growth inh = less growth of the S. pombe RE007 Vpr strain; S. pombe RE007 Vpr strain, BacTiter-Glo ATP luminescence, 24 h; Potency, µM (doses to about 92.2 µM), for inactives: at the highest dose activity change, negative = less growth, hits mostly inhibitors; 360,000 compounds, 0.21% hits; AID 651644; active means well fitted falling curve with a large enough effect; inconclusive means small, poorly fitted or top-dose-only effect; inactive means no such curve, though single readings can be large or run the other way; further: potency means the concentration at half of the fitted maximal effect; nearly all actives have a fitted effect of over 50% in size
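Fission yeast strain RE007, carrying one chromosomally integrated HIV-1 vpr copy, was seeded at OD 0.01 in PMG+AL medium with 23 nL pinned compound. After 24 h at 30 °C and 99% humidity, viability was read by BacTiter-Glo luminescence.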
Sm TGR block = blocks Schistosoma mansoni thioredoxin glutathione reductase | Q962Y6 | purified TGR, DTNB reduction, TNB absorbance 405 nm | Potency, µM (titrated, usually from 114 µM), inactives show at the highest dose activity change, negative = inhibition, usual class: inhibitors | 360,000 compounds, 3% hits; further: potency means the concentration at half of the fitted maximal effect; nearly all actives have a fitted effect of over 60% in size
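Kinetic colorimetric format: TGR-catalysed, NADPH-driven DTNB reduction monitored via TNB absorbance. Enzyme dispensed at 20 nM; compound exposure 15 min at room temperature before reaction start.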
Giardia FBPA inh = Giardia lamblia aldolase inhibition. A8B2U2. purified Giardia FBPA. Potency, µM (series often up to 59.6 µM), for the others: at the top dose activity, negative = inhibition, usual class: inhibitors. 290,000 compounds, 0.71% hits; further: potency means the concentration at half of the fitted maximal effect; nearly all actives have a fitted effect of over 55% in size
Target sequence (A8B2U2 whole entry, looked up): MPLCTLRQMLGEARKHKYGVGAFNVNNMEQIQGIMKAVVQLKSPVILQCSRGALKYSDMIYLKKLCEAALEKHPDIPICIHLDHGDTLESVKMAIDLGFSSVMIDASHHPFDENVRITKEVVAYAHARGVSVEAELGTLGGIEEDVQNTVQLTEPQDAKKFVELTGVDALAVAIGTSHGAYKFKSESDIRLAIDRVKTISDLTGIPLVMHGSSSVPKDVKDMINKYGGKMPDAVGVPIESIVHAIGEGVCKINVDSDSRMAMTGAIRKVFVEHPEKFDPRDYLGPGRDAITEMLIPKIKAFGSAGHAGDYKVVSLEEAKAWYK
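Giardia FBPA (40 nM reagent) was preincubated 10 min at RT with compound (up to 57.5 uM final), then substrate plus GAPDH/TPI/NAD/arsenate coupling system with diaphorase/resazurin was added; resorufin fluorescence (525/598 nm) was read after 20 min.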
TbPYK inhibitor = inhibitors of Trypanosoma brucei pyruvate kinase; 410,000 compounds, 0.12% hits; AID 624173; Potency, µM (highest dose often 76.8 µM), inactives show at the top dose activity, negative = inhibition, actives largely listed as inhibitors; Q57TT1; TbPYK enzyme, Kinase-Glo Plus ATP luminescence, 45 min; further: potency means the concentration at half of the fitted maximal effect; nearly all actives have a fitted effect of over 50% in size
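Readout: single end-point luminescence (Kinase-Glo Plus, 10 min). Reaction conditions were TbPYK/substrate plus 130 uM ADP, 45 min at RT, pH 7.2 TEA buffer. No-enzyme wells served as controls, and data were normalized before concentration-response fitting.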
HCMV inh = blocks human cytomegalovirus replication | 410,000 compounds, 4.5% hits | HFF cells, HCMV-luciferase reporter, 72 h; stronger effect = lower value | AID 1259415 | activity change, negative = inhibition, % at 57.5 µM; in the data active means activity change below about -60%; inconclusive means no clear call, values can overlap the other calls; inactive means above about -39%
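Screen run at 2 compound doses on HFFs infected with reporter HCMV, MOI 1 PFU/cell. Luciferase activity from cell lysates at 72 h post infection gave inhibition relative to buffer-only and Salinomycin wells.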
* = called active by the depositor. In the library only some 7.7% were active in any assay of this set; here they are far more common. Unless noted, the call rests on the fitted dose curve; in most records, active means well fitted curve in the direction sought with a large enough effect; inconclusive means small, poorly fitted or top-dose-only effect, or another doubt; inactive means no such curve, though single readings can be large; an effect the other way counts as inactive or inconclusive. On the % scale 0 is the no-effect control and ±100 the full control effect.

What do the screens show for `Cc1ccsc1/C=C1\CCc2ccccc2C1=O`?
FMDV inh: -85%; RE007 growth inh: 13µM*; Sm TGR block: 14%; Giardia FBPA inh: -3%; TbPYK inhibitor: inconclusive; HCMV inh: 69

Results for Cc1ccc(NC(=O)c2sc3nc4n(c(=O)c3c2C)CCCCC4)c(Br)c1 ?
FMDV inh: -8%; Sm TGR block: -5%; TbPYK inhibitor: 0%; HCMV inh: 9

What do the screens show for `COCCn1c(SCC(=O)c2ccc3c(c2)OCCO3)nnc1-c1ccco1`?
FMDV inh: 13%; RE007 growth inh: 3%; Sm TGR block: -25%; Giardia FBPA inh: -3%; TbPYK inhibitor: -29%; HCMV inh: 23

How did CCOC(=O)/C=C/[C@@H](C)NC(=O)C(F)(F)F do in these assays?
HCMV inh: -22

How did O=C(COc1cccc(Cl)c1)Nc1ccc2c(c1)CCC2 do in these assays?
FMDV inh: 23%; RE007 growth inh: inconclusive; Sm TGR block: -9%; Giardia FBPA inh: -4%; TbPYK inhibitor: 0%; HCMV inh: -66*

Results for CC(=O)c1ccc(NC(=O)CN(C)S(=O)(=O)c2cccc3nsnc23)cc1 ?
FMDV inh: 11%; Sm TGR block: -2%; TbPYK inhibitor: 1%; HCMV inh: 2

Results for Cc1ccc(-n2c(Cn3nc(C(F)(F)F)cc3C)n[nH]c2=S)cc1 ?
FMDV inh: 10%; RE007 growth inh: 5%; Sm TGR block: 9%; Giardia FBPA inh: -1%; TbPYK inhibitor: 10µM*; HCMV inh: 9

What do the screens show for `COc1ccccc1C1CC(c2ccco2)=NN1S(C)(=O)=O` (stereo not given)?
FMDV inh: 39%; RE007 growth inh: -19%; Sm TGR block: inconclusive; Giardia FBPA inh: -2%; TbPYK inhibitor: -7%; HCMV inh: -3

How did CCNC(=O)NCCCOc1cccc(CN2CCCCC2)c1 do in these assays?
TbPYK inhibitor: -4%

Results for Cc1noc(C)c1C(=O)N1CCC2(CCN(Cc3ccccc3)CC2)CC1 ?
FMDV inh: -8%; Giardia FBPA inh: 6%; TbPYK inhibitor: -6%

Results for Nc1c(-c2ccccc2)c(CSc2nc3ccccc3[nH]2)nn1-c1cccc(Cl)c1 ?
FMDV inh: inconclusive; RE007 growth inh: -19%; Sm TGR block: -9%; Giardia FBPA inh: 0%; TbPYK inhibitor: 1%; HCMV inh: -95*

What do the screens show for `CC(C)(C)NC(=O)C(c1ccc(-c2ccccc2)cc1)N(C[C@H]1CC[C@@H]([C@@H]2CC[C@H](CO)O2)O1)C(=O)c1ccc(C(C)(C)C)cc1` (stereo not given in full)?
FMDV inh: 0%; RE007 growth inh: 8%; TbPYK inhibitor: 1%; HCMV inh: -101*

What do the screens show for `CCc1nc2cc(C(=O)N(C)C3CCOC3)cc(NC(=O)c3ccccc3OC)c2n1C` (stereo not given)?
FMDV inh: 2%

How did O=C(CCl)NC(=O)NC12CC3CC(CC(C3)C1)C2 do in these assays?
FMDV inh: inconclusive; RE007 growth inh: 34%; Sm TGR block: 8.9µM*; Giardia FBPA inh: -13%; TbPYK inhibitor: 0%; HCMV inh: -99*

Results for CC1(C)c2ccccc2N2CC(=O)N[C@@]21/C=C/C=C/c1ccccc1 ?
FMDV inh: -28%; RE007 growth inh: 9%; Sm TGR block: -1%; Giardia FBPA inh: -6%; TbPYK inhibitor: -7%; HCMV inh: -66*

What do the screens show for `Nc1cc2c3c(cccc3c1)C(=O)N(CCN1CCCC1)C2=O`?
FMDV inh: 0%; RE007 growth inh: 2%; Sm TGR block: -17%; Giardia FBPA inh: -15%; TbPYK inhibitor: -3%; HCMV inh: -96*

Screens from PubChem.
